Experimental data taken from paper PMC5540273 (PLoS ONE, 2017).

Assays:
Conditions in all cases: concentration: 1 μM, replicates: in singlicate; n = 1
PCTK2 = system: T1, PCTK2
T1 construct: gene CDK17

PCTK3 = system: T2, PCTK3
T2 construct: gene CDK18

PDGFRA = system: PDGFRA
PDGFRB = system: PDGFRB
PDPK1 = system: PDPK1
PFTAIRE2 = system: PFTAIRE2
PFTK1 = system: T3, PFTK1
T3 construct: gene CDK14

PHKG1 = system: PHKG1
PHKG2 = system: PHKG2
PIK3C2B = system: PIK3C2B
PIK3C2G = system: PIK3C2G
PIK3CA = system: PIK3CA
PIK3CB = system: PIK3CB
PIK3CD = system: PIK3CD
PIK3CG = system: PIK3CG
PIK4CB = system: T4, PIK4CB
T4 construct: gene PI4KB

PIKFYVE = system: PIKFYVE
PIM1 = system: PIM1
PIM2 = system: PIM2
PIM3 = system: PIM3
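Also: KINOMEscan kinase panel screen.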

SMILES	%Inh (PCTK2) [%]	%Inh (PCTK3) [%]	%Inh (PDGFRA) [%]	%Inh (PDGFRB) [%]	%Inh (PDPK1) [%]	%Inh (PFTAIRE2) [%]	%Inh (PFTK1) [%]	%Inh (PHKG1) [%]	%Inh (PHKG2) [%]	%Inh (PIK3C2B) [%]	%Inh (PIK3C2G) [%]	%Inh (PIK3CA) [%]	%Inh (PIK3CB) [%]	%Inh (PIK3CD) [%]	%Inh (PIK3CG) [%]	%Inh (PIK4CB) [%]	%Inh (PIKFYVE) [%]	%Inh (PIM1) [%]	%Inh (PIM2) [%]	%Inh (PIM3) [%]
Cc1cc(-c2ccnc(Nc3cccc(C#N)c3)n2)cc(C)c1O [GSK1440913]	55	43	4	60	0	24	18	27	15	0	24	1	0	47	67	97	90	0	0	0
COC(=O)Nc1nc2ccc(Oc3ccc(CC(=O)Nc4cc(C(F)(F)F)ccc4F)cc3)cc2[nH]1 [GW680903]	0	30	98.5	100	0	0	14	0	0	0	0	0	0	0	0	0	5	19	0	0
N#CC1(c2cccc(C(=O)Nc3cccc(Oc4ccc5nc(NC(=O)C6CC6)sc5n4)c3)c2)CC1	0	1	99.7	100	49	0	9	0	19	0	0	0	0	0	0	0	0	0	17	7
Cc1ccc(NC(=O)c2cccc(N3CCCCC3)c2)cc1-c1ccc(C(=O)NCC2CC2)cc1 [GSK1917008]	0	26	34	98.7	5	28	33	0	0	0	45	1	0	25	0	11	0	15	0	0
Cn1cc(-c2ccc3c(c2)CCN3C(=O)Cc2cc(F)cc(C(F)(F)F)c2)c2c(N)ncnc21 [GSK2635225]	14	15	93	100	2	22	22	0	3	0	47	0	8	0	0	0	0	2	0	6
Cc1ccc(-c2ccc3occ(-c4ccc(S(C)=O)cc4)c3c2)nn1 (stereo not shown)	0	0	0	0	16	0	6	0	16	0	18	0	0	2	8	0	3	4	9	4
CC(C)NCC(Cc1ccccc1)NC(=O)c1cc(Br)c(-c2ccnc3[nH]ccc23)s1.Cl.Cl (stereo not shown) [GSK1383281]	13	0	37	74	0	0	27	0	16	0	0	0	0	0	0	0	0	11	0	0
COc1cccc(-c2nc(-c3ccccc3)[nH]c2-c2ccncc2)c1 [SB-610250]	0	14	0	0	0	14	16	0	0	0	0	0	0	0	0	13	63	1	0	0
Cc1ccc(NC(=O)c2ccc(Cl)c(Cl)c2)cc1-c1ccc(C(=O)Nc2ccncc2)cc1 [GSK1398460]	0	25	94.6	100	27	23	1	0	0	0	0	3	69	0	0	3	0	0	0	3
Cc1ccc(NC(=O)c2ccnc(N3CCCCC3)c2)cc1-c1ccc(C(=O)NCC2CC2)cc1 [GW775610]	15	0	59	98.3	0	19	0	0	0	18	0	0	0	0	36	8	24	0	0	0
CN(C)CCOc1ccc(-c2cc(-c3ccc(Cl)c(O)c3)c(-c3ccncc3)[nH]2)cc1.Cl.Cl [SB-684387]	13	1	12	30	0	20	19	0	0	10	30	9	54	8	13	26	45	22	0	13
